Source: PubChem BioAssay (NCATS)
Values joined by “and” are separate entries in the source; they are usually repeats but may differ in a detail not shown here. Equal entries are not always repeated. Inconclusive results are not listed. Active and inactive are the calls of the source. Unless noted, calls follow the shape of the dose curve; as a rule, active = well fitted curve in the direction sought with a large enough effect; inconclusive = small, poorly fitted or top-dose-only effect, or another doubt; inactive = no such curve, though single readings can be large; an effect the other way counts as inactive or inconclusive.

How the values were obtained:
[1] = Cell Viability - BJ (AID 421; calls by dose curve;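 also: potency is read from the fitted curve at half-maximal effect; cells exposed to compound for 40 hours at 37 °C before readout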); conditions: BJ fibroblast viability, qHTS
Method in brief: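 Quantitative HTS: ATP depletion in BJ cells after 40 hr compound exposure in complete culture medium, detected with CellTiter-Glo; AC50 from standard Hill fits.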

[2] = Cellular Toxicity (caspase-3) BJ (AID 658); conditions: BJ fibroblasts, luminescence, normalized: DMSO 0%, staurosporine 100%; series mostly up to 91.7 µM
Method in brief: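 Plated BJ cells (1000/well) rested 5 hr, received compound for 16 hr at 37 °C, then Caspase-Glo 3/7 reagent for 1 hr at room temperature before luminescence reading.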

[3] = Cellular Toxicity (caspase-3) SK-N-SH (AID 661); conditions: SK-N-SH caspase-3 activation, qHTS; series mostly up to 91.7 µM
Method in brief: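 Cells were seeded and incubated 5 hr at 37 °C, dosed with compound over a concentration range for 16 hr, then given Caspase-Glo 3/7 reagent for 1 hr at room temperature before luminescence reading.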

[4] = Cellular Toxicity (caspase-3) H-4-II-E (AID 663); conditions: H-4-II-E rat hepatoma; Potency: caspase-3 activation; series mostly up to 92.2 µM;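 also: cells exposed to compound for 16 hr before readout; 0% = DMSO basal and 100% = 100 µM tamoxifen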
Method in brief: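 Caspase 3/7 activation measured in H-4-II-E cells in complete culture medium after 16 hr treatment at 37 °C, using luciferase-coupled substrate readout; AC50 values come from Hill-equation fits of normalized concentration-response data.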

[5] = Cellular Toxicity (caspase-3) N2a (AID 665); conditions: N2a cells, luminescence, normalized: DMSO 0%, 10 µM staurosporine 100%; series mostly up to 92.2 µM;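 also: compound exposure lasted 16 h at 37 °C before readout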
Method in brief: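 Caspase-3/7 activation, measured as increased luminescence from aminoluciferin release, is quantified in mouse N2a cells exposed to compounds for 16 h. Values are normalized to DMSO and 10 uM staurosporine, with AC50 derived by Hill modelling.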

[6] = Cell Viability - LYMP1-002 - Assay at 16 hr (AID 948); conditions: LYMP1-002 lymphoblastoid cell viability; series mostly up to 92.2 µM;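 also: 0% = DMSO alone and full effect = 92 µM tetraoctylammonium bromide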
Method in brief: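 LYMP1-002 human lymphoblastoid cells, 2500/well, were treated with compounds for 16 hr at 37 C in complete medium. Viability was read as intracellular ATP by CellTiter-Glo luminescence, and AC50 was derived from a Hill fit to concentration-response data.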

[7] = MultiTox-Fluor Cytotoxicity Assay - LYMP1-003 - Dead Cells (AID 961); conditions: LYMP1-003 lymphoblastoid cells, dead-cell protease fluorescence; series mostly up to 92.2 µM;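 also: cells exposed to compound for 16 h at 37 °C; 0% = DMSO and 100% = tetraoctylammonium bromide; nearly all actives have a fitted effect of over 70% in size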
Method in brief: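 Acute toxicity is scored as increased dead-cell protease activity in human lymphoblastoid LYMP1-003 cells after 16 h compound exposure in complete culture medium. Activity is normalized to DMSO basal and 15 uM tetraoctylammonium bromide as full response.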

[8] = Cell Viability - LYMP1-003 - Assay at 40 hr (AID 964); conditions: LYMP1-003 lymphoblastoid viability; series mostly up to 92.2 µM; also: % is scaled to controls: 0 for no effect and ±100 for the full control effect; nearly all actives have a fitted effect of over 60% in size
Method in brief: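 Luminescent ATP signal (CellTiter-Glo) served as the viability read-out after 40 hr compound treatment of human lymphoblastoid LYMP1-003 cells at 37 C. Decreases in ATP were fitted with the Hill equation to give AC50.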

[9] = Cell Viability - LYMP2-011 (AID 969); conditions: LYMP2-011 lymphoblastoid cells viability; series mostly up to 92.2 µM;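 also: 0% = DMSO only and full inhibition = 92 µM tetraoctylammonium bromide; nearly all actives have a fitted effect of over 60% in size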
Method in brief: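 In this qHTS cytotoxicity format, compounds are tested across concentrations on human lymphoblastoid cells in complete medium for 24 hours at 37 C. Viability is taken as cellular ATP measured by luciferase luminescence.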

[10] = Cell Viability - LYMP2-019 (AID 973); conditions: LYMP2-019 lymphoblastoid cell line viability; series mostly up to 92.2 µM;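 also: cells exposed to compound for 24 h at 37 °C; 0% = DMSO alone and full effect = 92 µM tetraoctylammonium bromide; nearly all actives have a fitted effect of over 55% in size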
Method in brief: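 Cytotoxicity is scored as a concentration-dependent drop in cellular ATP after cells (2500/well) receive compound for 24 hr at 37 C. Tetraoctylammonium bromide serves as positive control.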

[11] = Cell Viability - LYMP2-023 (AID 975); conditions: LYMP2-023 lymphoblastoid cell viability; series mostly up to 92.2 µM;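 also: plate controls were DMSO only for no effect and 92 µM tetraoctylammonium bromide control for full effect; nearly all actives have a fitted effect of over 55% in size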
Method in brief: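 Steps: seed 2500 human lymphoblastoid cells per well, incubate 5 hr at 37 C, add compound for 24 hr at 37 C, add CellTiter-Glo, hold 30 min at room temperature, read luminescence. AC50 derived by Hill modelling.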

[12] = Cell Viability - LYMP2-008 (AID 980); conditions: LYMP2-008 lymphoblastoid cell viability, qHTS; series mostly up to 92.2 µM;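 also: cells exposed to compound for 24 h at 37 °C; % is scaled to controls: 0 for no effect and ±100 for the full control effect; nearly all actives have a fitted effect of over 60% in size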
Method in brief: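 Cells seeded at 2500/well and rested 5 hr at 37 C; compounds added over a concentration range and incubated 24 hr at 37 C; CellTiter-Glo added, 30 min at room temperature; luminescence read and AC50 fitted with Hill model.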

[13] = Cell Viability - LYMP2-018 (AID 985); conditions: LYMP2-018 lymphoblastoid cells, viability (qHTS); series mostly up to 92.2 µM;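 also: compound exposure lasted 24 hr at 37 °C; plate controls were DMSO only for no effect and tetraoctylammonium bromide at 92 µM for full effect; nearly all actives have a fitted effect of over 50% in size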
Method in brief: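 Seed 2500 lymphoblastoid cells per well, incubate 5 hr at 37 C, add compound and incubate 24 hr at 37 C, add CellTiter-Glo, wait 30 min at room temperature, then read luminescence.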

[14] = Cell Viability - LYMP1-002 - Assay at 24 hr (AID 993); conditions: LYMP1-002 lymphoblastoid cells viability; series mostly up to 92.2 µM; also: % is scaled to controls: 0 for no effect and ±100 for the full control effect
Method in brief: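 Acute toxicity is measured as concentration-dependent loss of cellular ATP in a human lymphoblastoid line (Coriell LYMP1-002) after 24 h treatment in complete medium. ATP is quantified by luciferase luminescence and AC50 derived by Hill modelling.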

[15] = qHTS assay for cell viability of HEK293 cells (AID 743288); conditions: ATP luminescence (CellTiter-Glo), 18 h, stronger effect = lower value; also: % is scaled to controls: 0 for no effect and ±100 for the full control effect; nearly all actives have a fitted effect of over 50% in size
Method in brief: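 Steps: plate 2,000 parental HEK293 cells per well; incubate ≥5 h, 37 C; add compounds in DMSO; incubate 18 h, 37 C; add CellTiter-Glo; wait 30 min at room temperature; read luminescence.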

[16] = qHTS assay for small molecule activators of the human pregnane X receptor (PXR) signaling pathway (AID 720659; call rule not given here; also: 0% is about no effect); conditions: DPX-2 HepG2 CYP3A4-luciferase, 24 h; series mostly up to 92.3 µM

Clc1cccc(Cl)c1
inactive: Potency [1] > 92 µM | outcome [2] | Potency [3] | Potency [4] | outcome [5] | outcome [6] | Potency [7] | Potency [8] | Potency [9] | Potency [10] | Potency [11] | Potency [12] | Potency [13] | Potency [14] | max response [15] -11.3% | outcome [16]

Clc1ccccc1
inactive: Potency [1] > 92 µM | outcome [2] | Potency [3] | Potency [4] | outcome [5] | outcome [6] | Potency [7] | Potency [8] | Potency [9] | Potency [10] | Potency [11] | Potency [12] | Potency [14] | max response [15] 10.9% | outcome [16]

ClCC(Cl)CCl
inactive: Potency [1] > 92 µM | outcome [2] | outcome [5] | outcome [6] | Potency [7] | Potency [8] | Potency [9] | Potency [10] | Potency [11] | Potency [12] | Potency [13] | outcome [16]

C=CCCl
inactive: Potency [1] > 92 µM | outcome [2] | Potency [3] | Potency [4] | outcome [5] | outcome [6] | Potency [7] | Potency [8] | Potency [9] | Potency [10] | Potency [11] | Potency [12] | Potency [13] | Potency [14] | max response [15] 2.61% | outcome [16]

Oc1ccc(Cl)c(Cl)c1Cl
inactive: Potency [1] > 92 µM | outcome [2] | Potency [3] | Potency [4] | outcome [5] | outcome [6] | Potency [7] | Potency [8] | Potency [9] | Potency [10] | Potency [11] | Potency [12] | Potency [13] | Potency [14] | max response [15] -4.77% | outcome [16]

CCBr
inactive: Potency [1] > 92 µM | outcome [2] | Potency [3] | Potency [4] | outcome [6] | Potency [7] | Potency [8] | Potency [9] | Potency [10] | Potency [11] | Potency [12] | Potency [13] | max response [15] -3.34% | outcome [16]

CNC(=O)O/N=C/C(C)(C)S(C)=O (configuration not stated)
inactive: Potency [1] > 92 µM | outcome [2] | Potency [3] | Potency [4] | outcome [5] | outcome [6] | Potency [8] | Potency [9] | Potency [11] | Potency [12] | Potency [13] | Potency [14] | max response [15] 0.711% and -4.36% | outcome [16]

CN(C)c1ccc(N(C)C)cc1
inactive: Potency [1] > 92 µM | Potency [3] | Potency [4] | outcome [5] | outcome [6] | Potency [7] | Potency [14] | max response [15] -3.92% | outcome [16]

ClCC(Br)CBr (configuration not stated)
inactive: Potency [1] > 92 µM | outcome [2] | Potency [3] | Potency [4] | outcome [5] | Potency [7] | Potency [8] | Potency [9] | Potency [10] | Potency [11] | Potency [12] | Potency [13] | Potency [14] | max response [15] -7.97% | outcome [16]

CCOP(=S)(OCC)SCCSCC
inactive: Potency [1] > 92 µM | Potency [3] | Potency [4] | outcome [5] | outcome [6] | Potency [7] | Potency [8] | Potency [9] | Potency [10] | Potency [11] | Potency [12] | Potency [13] | Potency [14] | max response [15] -9.57% and -7.92%

Nc1cc(Cl)cc(Cl)c1
inactive: outcome [2] | Potency [3] | Potency [4] | outcome [5] | outcome [6] | Potency [8] | Potency [9] | Potency [10] | Potency [11] | Potency [13] | Potency [14] | max response [15] 5.59% | outcome [16]

N#CCCC#N
inactive: Potency [1] > 92 µM | outcome [2] | Potency [3] | outcome [5] | outcome [6] | Potency [7] | Potency [8] | Potency [10] | Potency [11] | Potency [13] | Potency [14] | max response [15] -2.73% | outcome [16]

C/C=C/C=O
inactive: Potency [1] > 92 µM | outcome [2] | Potency [3] | Potency [4] | outcome [5] | outcome [6] | Potency [7] | Potency [8] | Potency [9] | Potency [10] | Potency [11] | Potency [12] | Potency [13] | Potency [14] | max response [15] 5.69% | outcome [16]

CC[N+](=O)[O-]
inactive: Potency [1] > 92 µM | outcome [2] | Potency [4] | outcome [5] | Potency [7] | Potency [8] | Potency [9] | Potency [10] | Potency [11] | Potency [12] | Potency [13] | Potency [14] | max response [15] 0.073% | outcome [16]

c1ccc2c(c1)CCNC2
inactive: Potency [1] > 92 µM | Potency [4] | outcome [5] | Potency [7] | Potency [8] | Potency [9] | Potency [10] | Potency [11] | Potency [12] | Potency [13] | Potency [14] | outcome [16]

Nc1ccc(Cc2ccc(N)c(Cl)c2)cc1Cl
inactive: Potency [1] > 92 µM | outcome [2] | Potency [3] | Potency [4] | outcome [5] | outcome [6] | Potency [7] | Potency [8] | Potency [9] | Potency [10] | Potency [11] | Potency [12] | Potency [13] | Potency [14] | max response [15] -12.3%

O=[N+]([O-])CCO
inactive: Potency [1] > 92 µM | outcome [2] | Potency [3] | Potency [4] | outcome [5] | outcome [6] | Potency [7] | Potency [8] | Potency [10] | Potency [11] | Potency [12] | Potency [13] | Potency [14] | max response [15] -4.92% | outcome [16]

CC(=O)CCC(C)=O
inactive: Potency [1] > 92 µM | outcome [2] | Potency [3] | Potency [4] | outcome [5] | outcome [6] | Potency [7] | Potency [8] | Potency [9] | Potency [10] | Potency [11] | Potency [12] | Potency [13] | Potency [14] | max response [15] -8.83% | outcome [16]

COc1ccccc1N
inactive: Potency [1] > 92 µM | outcome [2] | Potency [3] | Potency [4] | outcome [6] | Potency [7] | Potency [8] | Potency [9] | Potency [10] | Potency [11] | Potency [13] | max response [15] -0.892% | outcome [16]

O=[N+]([O-])c1ccccc1O
inactive: Potency [1] > 92 µM | outcome [2] | Potency [4] | outcome [5] | outcome [6] | Potency [7] | Potency [10] | Potency [11] | Potency [12] | Potency [13] | Potency [14] | max response [15] 0.38% | outcome [16]

Oc1c(Cl)cccc1Cl
inactive: Potency [1] > 92 µM | outcome [2] | Potency [3] | Potency [4] | outcome [5] | outcome [6] | Potency [7] | Potency [8] | Potency [9] | Potency [10] | Potency [11] | Potency [12] | max response [15] -3.49% | outcome [16]

COc1cc(-c2ccc(N)c(OC)c2)ccc1N
inactive: Potency [1] > 92 µM | outcome [2] | Potency [3] | Potency [4] | outcome [5] | Potency [7] | Potency [8] | Potency [9] | Potency [10] | Potency [12] | Potency [13] | Potency [14] | max response [15] 15.2% and -15% and -5%

COC(=O)c1ccccc1N
inactive: Potency [1] > 92 µM | outcome [2] | Potency [3] | Potency [4] | outcome [5] | outcome [6] | Potency [7] | Potency [8] | Potency [9] | Potency [10] | Potency [12] | Potency [13] | Potency [14] | max response [15] -4.36% | outcome [16]

CC(Cl)(Cl)Cl
inactive: Potency [1] > 92 µM | Potency [3] | Potency [4] | outcome [5] | outcome [6] | Potency [7] | Potency [8] | Potency [9] | Potency [11] | Potency [12] | Potency [13] | Potency [14] | max response [15] 6.17% and -1.09% | outcome [16]
